Screening data as filed in PubChem BioAssay.
Most compounds without a hit are left out; they make up all but 0.45% or so of the library.
GAA glycogen mod – inhibitors or activators of human alpha-glucosidase glycogen cleavage | P10253 | recombinant GAA, glycogen substrate, Amplex Red glucose oxidase fluorescence | Potency, µM (top dose mostly 76.4 µM), inactives show at the top dose activity change, negative = inhibition, most hits filed as inhibitors | 300,000 compounds, 0.38% hits;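 also: potency is read from the fitted curve at half-maximal effect; 0% = full enzyme reaction and -100% = no-enzyme basal signal; the screen sought inhibitors and activators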
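Recombinant human alpha-glucosidase (4 nM final) hydrolysed bovine liver glycogen (30 ug) for 40 min at 37 C in pH 5.0 citrate/phosphate with 0.01% Tween-20. Released glucose detected by glucose oxidase/Amplex Red, Ex 573/Em 610 nm. Compounds up to 77 uM; AC50 from Hill fits.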
Menin-MLL FL inh – displaces fluorescein MLL peptide from human menin. 290,000 tested, under 10 active. FP activity change, % at 61.4 µM. Fluorescence polarization, fluorescein-MLL peptide displacement from menin. AID 1766; active = well fitted curve in the direction sought with a large enough effect in the polarisation, not every such curve was filed as active; inconclusive = small, poorly fitted or top-dose-only effect, or effect the other way, or a change in a side signal; inactive = no such curve, though single readings can be large or run the other way; the % refers to the polarisation; also: % of control where 0% means no effect
aGlu spleen mod – inhibits or activates alpha-glucosidase in human spleen homogenate; P10253; human spleen homogenate, 4-MU-alpha-glucoside fluorescence; Potency, µM (doses to about 79.9 µM), for inactives: at the top dose activity change, negative = inhibition, most hits filed as inhibitors; 240,000 compounds, 0.006% hits;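 also: potency is read from the fitted curve at half-maximal effect; 0% = enzyme with vehicle and -100% = no enzyme basal signal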
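Human spleen homogenate (1 ug) with 4-methylumbelliferyl-alpha-D-glucopyranoside (1 mM final) in 50 mM citrate/phosphate pH 5.0, 0.01% Tween-20; 40 min at 37 C. Stopped at pH 10; 4-MU fluorescence Ex 365/Em 440 nm; AC50 by Hill fit.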
MLL CXXC-DNA inh – inhibitors of human MLL CXXC domain-DNA interaction. Q03164. MLL-CXXC / FITC-HOXA9 DNA fluorescence polarization. Potency, µM (highest dose often 115 µM), for inactives: at the highest dose activity change, negative = inhibition, usual class: inhibitors. AID 2662. 290,000 compounds, 0.037% hits; active = well fitted inhibition curve with a large enough effect in the polarisation, with a control signal flat, not every such curve was filed as active; inconclusive = small, poorly fitted or top-dose-only effect, or effect the other way, or a change in a side signal; inactive = no such curve, though single readings can be large or run the other way; the % refers to the polarisation; also: potency is read from the fitted curve at half-maximal effect
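Purified MLL-CXXC (added from a 7 uM solution) was preincubated 5 min at ambient with pinned compounds in 50 mM Tris-HCl pH 7.5, 50 mM NaCl, 1 mM DTT, 0.05% BSA. Fluorescein-labeled HOX-A9 DNA (50 nM solution) followed, 30 min, then polarization read.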
Menin MLL FP TR – displaces Texas Red mutant MLL peptide from human menin. Menin + Texas Red MLL mutant peptide, fluorescence polarization. AID 1768. Potency, µM (highest dose often 61.6 µM), inactives show at the highest dose FP activity change, negative = inhibition, hits mostly inhibitors. 270,000 compounds, 0.23% hits. O00255; active = well fitted inhibition curve with a large enough effect in the polarisation, with a control signal flat, not every such curve was filed as active; inconclusive = small, poorly fitted or top-dose-only effect, or effect the other way, or a change in a side signal; inactive = no such curve, though single readings can be large or run the other way; the % refers to the polarisation; also: potency is read from the fitted curve at half-maximal effect; % of control where 0% means no effect
GAA inhib – inhibitors of human lysosomal alpha-glucosidase. purified human GAA, 4-MU-alpha-glucoside fluorescence. Potency, µM (titrated, usually from 76.9 µM), for inactives: at the top dose activity change, negative = inhibition, actives largely listed as inhibitors. 200,000 compounds, 0.005% hits. AID 1466. P10253;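 also: potency is read from the fitted curve at half-maximal effect; plate controls were uninhibited enzyme wells for no effect and no-enzyme background for full effect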
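Endpoint fluorogenic read: 20 min room-temperature reaction of 4 nM human alpha-glucosidase with 400 uM 4-methylumbelliferyl-alpha-D-pyranoside, pH 5.0, quenched with 1M NaOH/1M glycine pH 10. AC50 from Hill modeling.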
* marks the source's active call; other numbers are inactive results; ? = inconclusive; / = no result shown; ! = repeats disagree; [ ] = dose if it differs, or a comment. Unless noted, calls follow the shape of the dose curve; as a rule, active = well fitted curve in the direction sought with a large enough effect; inconclusive = small, poorly fitted or top-dose-only effect, or another doubt; inactive = no such curve, though single readings can be large; an effect the other way counts as inactive or inconclusive.

SMILES	GAA glycogen mod	Menin-MLL FL inh	aGlu spleen mod	MLL CXXC-DNA inh	Menin MLL FP TR	GAA inhib
O=C(/C=C/c1ccc(O)c(O)c1)NC(=O)c1ccccc1O	3.5µM*	?	4%	-26%	40%	/
CC(=O)Nc1ccc(NC(C)=O)s1	8.9µM*	1	-8%	7%	-17%	2%
Cc1ccc(Cl)cc1NC(=O)N1CCC(CN2CCCCCC2)CC1	5%[76.3 µM]	/	/	/	/	/
CC(=O)Nc1ccc(S(=O)(=O)Oc2ccc(/C=C3\SC(N)=NC3=O)cc2)cc1	4%	-1	-2%	2%	14µM*	0%
Oc1ccc(Nc2ccnc3cc(Cl)ccc23)cc1	13µM*	5	-10%	13%	18%	/
O=C(/C=C/c1ccc(Br)cc1)NC(=O)c1ccccc1O	-8%	-3	-24%	1%	-4%	6%
Cc1cc(C)c(Cn2c3ccccc3c3cnn(CC(=O)NCCc4ccccc4)c(=O)c32)c(C)c1	-12%[76.3 µM]	/	/	/	/	/
COc1cc(OC)cc(C(=O)NNc2nc3cc4c(cc3s2)OCO4)c1	?	0	-2%	3%	6%	-2%[15.4 µM]
Cc1cc(C)c(S(=O)(=O)/N=C2\C=CC(=O)C(Cl)=C2)c(C)c1	12µM*	6	-2%	-11%	?	?
O=C(NNC(=O)c1sccc1-n1cccc1)Nc1ccccc1	13µM*	0	5%	-2%	-8%	1%
CCCCN(CC)CCNC(=O)c1cc2c(-c3ccc(Cl)cc3)nn(C)c2s1	3%	1	/	-1%	18µM*	/
COc1cc(CNc2ccc(N3CCN(C(C)=O)CC3)cc2)ccc1OCc1ccc(F)cc1	25µM*	-1	1%	1%	-13%	2%
Oc1cnn(-c2ccccc2)c1	20µM*	-4	5%	1%	13%	4%
O=S1(=O)CC(O)C(NCc2ccco2)C1 (stereo not given)	8%	-1	11%	3%	16%	1%
O=C(Cn1c(=O)oc2ccccc21)Nc1ccc(F)cc1	10%[76.3 µM]	6	/	2%	7%	/
Cc1cccn2c(Nc3ccccc3)c(-c3ccc(N4CCOCC4)cc3)nc12	4µM*	/	/	/	/	/
Nc1nnc(SCC(=O)c2ccccc2)s1	-12%	-2	4%	2%	-1%	-3%
CC(=O)N1CCOc2cc(S(=O)(=O)NCc3ccccc3Cl)c(Cl)cc21	13%[76.3 µM]	/	/	/	/	/
O=C(c1cccc(F)c1)N1CCC2(CCCN(C(c3ccccc3)c3ccccc3)C2)CC1	/	1	-5%	/	-10%	/
O=C(O)c1cc(N=Nc2ccc(-c3ccc(N=Nc4ccc(O)c(C(=O)O)c4)cc3)cc2)ccc1O	/	?	-7%	/	?	/
CCNc1ncc2nc(C)c(=O)n(Cc3cccs3)c2n1	/	4	8%	/	-2%	/
Cc1cccc(OCc2nc(CC(=O)Nc3ccc(C)c(C)c3)cs2)c1	-8%[76.3 µM]	/	/	/	/	/
O=C(N/N=C\c1cn(-c2ccccc2)nc1-c1ccccc1)c1ccc2c(c1)OCO2	-4%	8	-3%	27%	25µM*	-2%
O=C(O)c1cc(NCc2c(F)cccc2Cl)ccc1N1CCOCC1	7.1µM*	-5	-7%	-3%	-30%	3%
Clc1ccc(-c2nc3ccccn3c2Nc2ccc3c(c2)OCCO3)s1	10µM*	/	/	/	/	/
COc1ccc(-c2nc3ccc(C)cn3c2Nc2ccc3c(c2)OCO3)cc1	18µM*	/	/	/	/	/
C/C(=N\NC(=O)c1ccc(Cl)cc1)c1ccccn1	-1%[76.3 µM]	-1	/	-12%	-10%	/
Cc1cc(=O)n(-c2ccc(O)cc2)[nH]1	14µM*	?	-5%	9%	2%	3%
Cc1ccc2nc(-c3ccc(Cl)s3)c(Nc3ccc4c(c3)OCCO4)n2c1	-17%[76.3 µM]	/	/	/	/	/
C(=Nc1ccc(Nc2ccccc2)cc1)c1ccc2ccccc2c1	18µM*	4	-3%	7%	?	-5%
